Inconclusive results are not listed. A number with no mark means an inactive call. Active and inactive are the calls of the source. The call rests on the fitted dose curve; in most records, active means well fitted cell-killing curve with a large enough effect; inconclusive means small, poorly fitted or top-dose-only effect, or effect the other way; inactive means no such curve, though single readings can be large or run the other way.
Assay: Quantitative High-Throughput drug screen in 47 multiple myeloma cell lines against the NCATS MIPE library collection: PCM6_Riken cell viability assay (AID 1919870); further: nearly all actives have a fitted effect of over 30% in size
Conditions: CellTiter-Glo ATP, 48 h; series mostly up to 45.8 µM; viability (% of control): at the top concentration
Source text: PI: Beverly A. Mock Ph.D.
Laboratory of Cancer Biology and Genetics,
Center for Cancer Research, National Cancer Institute,
National Institute of Health, Bethesda, Maryland
Drug resistance and disease progression are common in multiple myeloma (MM) patients, underscoring the need for new therapeutic combinations. […] We hypothesized that effective combinations would reduce MYC expression and enhance p16 activity. […] These preclinical data identify potentially useful drug combinations for evaluation in drug-resistant MM and reveal potential mechanisms of combined drug sensitivity.
Described herein is the primary MIPE qHTS used to cherrypick compounds. Validated compounds were then further tested for potential synergistic activiy.
[1] Peat TJ, Gaikwad SM, Dubois W, Gyabaah-Kessie N, Zhang S, Gorjifard S, Phyo Z, Andres M, Hughitt VK, Simpson RM, Miller MA, Girvin AT, Taylor A, Williams D, D'Antonio N, Zhang Y, Rajagopalan A, Flietner E, Wilson K, Zhang X, Shinn P, Klumpp-Thomas C, McKnight C, Itkin Z, Chen L, Kazandijian D, Zhang J, Michalowski AM, Simmons JK, Keats J, Thomas CJ, Mock BA. Drug combinations identified by high-throughput screening promote cell cycle transition and upregulate Smad pathways in myeloma. Cancer Lett. 2023 Aug 1;568:216284. doi: 10.1016/j.canlet.2023.216284. Epub 2023 Jun 24. PMID: 37356470; PMCID: PMC10408729.
SEQUENCE No. (e.g., 1, 2, 3, etc.); […] (e.g., Cells, Incubation, Reagent, etc.); VALUE and DESCRIPTION.
1; Cells; 5 uL; white, solid bottom 1536-well Greiner assay plate.
2; Compounds; 23 nL; Kalypsis pin tool (Wako USA) equipped with a 1536-well pin head to transfer to the assay plates.
3; Incubation; 48 hours; 37C incubation.
4; Reagent;5uL; CellTiter Glo (Promega).
5; Detector; 425V; Luminescence; Viewlux PerkinElmer.
NOTES (numbers refer to Sequence numbers above)
1. The cell-based screening methods employed in this study were like those previously published. Briefly, the corresponding myeloma cell lines were screened in 1,536-well plates with 500 cells, 5-uL per well for inhibition of cell viability (assessed by measuring ATP levels with CellTiterGlo).
2. NCATS MIPE 4.0 library of approved and investigational drugs were added using the Kalypsis pin tool. Wells treated with DMSO only for 100% viability and media only for 0% viability were used as controls.
3. The assay plates were covered and incubated for 48 hours in a 37C, 5% CO2 incubator with controlled humidity.
4. After 48 hours, CellTilter-GloTM luminescent substrate mix (Promega) reagent was added to the assay plate and plates we incubated for 5 min at room temperature.
5. Signal was measured as median relative luminescence units on a ViewLux (PerkinElmer) multiplate reader.
[1] Heske CM, Davis MI, Baumgart JT, Wilson K, Gormally MV, Chen L, Zhang X, Ceribelli M, Duveau DY, Guha R, Ferrer M, Arnaldez FI, Ji J, Tran HL, Zhang Y, Mendoza A, Helman LJ, Thomas CJ. Matrix Screen Identifies Synergistic Combination of PARP Inhibitors and Nicotinamide Phosphoribosyltransferase (NAMPT) Inhibitors in Ewing Sarcoma. Clin Cancer Res. 2017 Dec 1;23(23):7301-7311. doi: 10.1158/1078-0432.CCR-17-1121. Epub 2017 Sep 12. PMID: 28899971; PMCID: PMC6636827.
Potency means the concentration at half of the fitted maximal effect.

Row | Structure (SMILES) | Potency | viability (% of control) [%]
1 | NCCCC(O)(P(=O)(O)O)P(=O)(O)O | 9.35 µM (active) | –
2 | NC1(c2ccc(-c3nc4ccn5c(=O)[nH]nc5c4cc3-c3ccccc3)cc2)CCC1 | 1.66 µM (active) | –
3 | CCOC(=O)c1ccc(OC(=O)CCCCCN=C(N)N)cc1 | – | 115
4 | COc1ncnc(NS(=O)(=O)c2ccc(N)cc2)c1OC | – | 112
5 | CNNCc1ccc(C(=O)NC(C)C)cc1 | – | 124
6 | CC1=CC(=O)c2ccccc2C1=O | 18.7 µM (active) | –
7 | CS(=O)(=O)c1ccc([C@@H](O)[C@@H](CO)NC(=O)C(Cl)Cl)cc1 | 16.6 µM (active) | –
8 | COC(=O)Nc1nc2ccc(C(=O)c3ccccc3)cc2[nH]1 | 5.9 µM (active) | –
9 | CCCCCCNC(=O)n1cc(F)c(=O)[nH]c1=O | – | 83.1
10 | CC1=C(C(=O)O)N2C(=O)[C@@H](NC(=O)C(N)c3ccccc3)[C@H]2SC1 (stereo not given in full) | – | 107
11 | Nc1nc(F)nc2c1ncn2[C@@H]1O[C@H](CO)[C@@H](O)[C@@H]1O | 0.264 µM (active) | –
12 | Cn1c(=O)c2c(ncn2CC(O)CO)n(C)c1=O (stereo not given) | – | 125
13 | O=C(O)c1cn(C2CC2)c2cc(N3CCNCC3)c(F)cc2c1=O | – | 140
14 | O=C(O)c1ccc(-n2nc(-c3ccccc3O)nc2-c2ccccc2O)cc1 | 23.5 µM (active) | –
15 | Nc1nc(N)nc(-c2cc(Cl)ccc2Cl)n1 | – | 99.8
16 | CC(=O)Oc1ccccc1C(=O)Nc1ncc([N+](=O)[O-])s1 | 27 µM (active) | –
17 | O=c1cc(O)c(Cl)c[nH]1 | 2.96 µM (active) | –
18 | CCc1c2c(nc3ccc(OC(=O)N4CCC(N5CCCCC5)CC4)cc13)-c1cc3c(c(=O)n1C2)COC(=O)[C@]3(O)CC | 13.2 µM (active) | –
19 | Cc1noc(NS(=O)(=O)c2ccc(N)cc2)c1C | – | 106
20 | COc1ccc(C(=O)CC(=O)c2ccc(C(C)(C)C)cc2)cc1 | 0.935 µM (active) | –

Row | Structure (SMILES) | Potency | viability (% of control) [%]
21 | CC(N)C12CC3CC(CC(C3)C1)C2 (stereo not given) | – | 86
22 | CCOC(=O)[C@H](CCc1ccccc1)N[C@H]1CS[C@H](c2cccs2)CN(CC(=O)O)C1=O | 1.05 µM (active) | –
23 | Cc1nnc(C(=O)NC(C)(C)c2nc(C(=O)NCc3ccc(F)cc3)c(O)c(=O)n2C)o1 | – | 123
24 | COc1ccc2cc3[n+](cc2c1OC)CCc1cc2c(cc1-3)OCO2 | 11.8 µM (active) | –
25 | CC(C)OC(=O)OCOP(=O)(CO[C@H](C)Cn1cnc2c(N)ncnc21)OCOC(=O)OC(C)C | 16.6 µM (active) | –
26 | CC(C)NCC(O)c1ccc(NS(C)(=O)=O)cc1 (stereo not given) | – | 117
27 | CC[C@H](C)C(=O)O[C@H]1C[C@@H](C)C=C2C=C[C@H](C)[C@H](CC[C@@H]3C[C@@H](O)CC(=O)O3)[C@H]21 | – | 81.8
28 | CCn1cc(C(=O)O)c(=O)c2cc(F)c(N3CCN(C)CC3)cc21 | – | 113
29 | CC(C)OC(=O)C(C(=O)OC(C)C)=C1SC=CS1 | – | 101
30 | CN(C)CCc1c[nH]c2ccc(C[C@H]3COC(=O)N3)cc12 | – | 105
31 | CN(C)c1ccc(C(=C2C=CC(=[N+](C)C)C=C2)c2ccc(N(C)C)cc2)cc1 | 0.0372 µM (active) | –
32 | CN1CCN(c2c(F)cc3c(=O)c(C(=O)O)cn(CCF)c3c2F)CC1 | – | 101
33 | CO[C@@]12[C@H](COC(N)=O)C3=C(C(=O)C(C)=C(N)C3=O)N1C[C@@H]1N[C@@H]12 | 20.9 µM (active) | –
34 | CCn1cc(C(=O)O)c(=O)c2cc(F)c(N3CCNCC3)nc21 | – | 92.7
35 | OC(Cn1cncn1)(Cn1cncn1)c1ccc(F)cc1F | – | 135
36 | COc1c(N2CCNC(C)C2)c(F)cc2c(=O)c(C(=O)O)cn(C3CC3)c12 (stereo not given) | – | 115
37 | Nc1nc(=S)c2[nH]cnc2[nH]1 | 7.43 µM (active) | –
38 | NNC(=O)c1ccncc1 | – | 112
39 | CCCc1cc(C(N)=S)ccn1 | – | 93.5
40 | C1CCC(C(CC2CCCCN2)C2CCCCC2)CC1 (stereo not given) | 10.5 µM (active) | –

From PubChem BioAssay (NCATS)
